This note sets out measurements from PubChem BioAssay AID361 (National Center for Advancing Translational Sciences (NCATS), 2006).

Hit rate of the full screen: of about 51,000 compounds, about 600 (1.2%) were called active. Not shown: some 2% with an inconclusive outcome. What follows is part of a selection rich in actives, with near analogues and random picks from the rest. Unmarked numbers belong to inactive results. Cut-off read from the data, not from the text of the source: active = potency below about 11 µM; inconclusive = mostly about 12 µM to 25 µM; inactive = weaker than that;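 the screen sought inhibitors and activators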.
Potency is the fitted concentration of half-maximal effect.

The experiment deals with pyruvate kinase (Bacillus stearothermophilus). The experiment can be described thus: Pyruvate Kinase. As to conditions: purified pyruvate kinase, luminescence ATP production; ribose 5-phosphate activator present at AC10. As to the method:
Pyruvate kinase (partially purified from Bacillus stearothermophilus) was assayed for its ability to generate ATP from ADP using phosphoenolpyruvate (PEP) as a substrate. ATP generation was detected in a coupled reaction by luciferase-mediated luminescence, an ATP-dependent process. Pyruvate kinase substrates, PEP and ADP, were present in the assay at Km and […]-fold below Km respectively. The enzyme was assayed at an intermediate level of activity to screen for inhibitors and activators. In addition, ribose 5 phosphate, a positive modulator of pyruvate kinase, was included in the assay at AC10 in order to identify possible potentiators.
NCGC Assay Protocol Summary:
Three uL of substrate mix (final concentration, 50 mM imidazole pH 7.2, 50 mM KCl, 7 mM MgCl2, 2 mM PEP, 0.1 mM ADP, 0.7 nM ribose 5 phosphate, 0.01% Tween 20, 0.05% BSA) was dispensed into 1536 well plates. 23 nL of compound were delivered by a pin tool and 1 uL of enzyme mix (final concentration, 10 nM pyruvate kinase, 50 mM imidazole pH 7.2, 0.05% BSA) was added. After centrifugation at 1000 rpm for less than a minute, plates were incubated at room temperature for 2 hours. Three uL of detection and kinase stop mix (PKLight, Cambrex) was added, the plates centrifuged, and luminescence read by a ViewLux (Perkin Elmer) at 5 second exposure/plate. Data were normalized to the controls for AC100 stimulation (5 uM ribose 5 phosphate) and to AC100 inhibition (110 uM luteolin).
As for `Cc1cccc(N2CCN(C(=O)c3cc4c(=O)[nH]c5ccccc5c4n3C)CC2)c1C`, the Potency was over 11.4 µM. Consider `CCc1nnc(NC(=O)c2nc3nccc(C)n3n2)s1`, for which the Potency was over 57 µM. As for `CC(C(=O)N1CCOCC1)N1c2cccc3cccc(c23)S1(=O)=O` (stereo unspecified), the Potency is 1.8 µM (active). To `CCN(CC)CCCN1C(=O)C(=O)/C(=C(/O)c2c(C)nc3ccccn23)C1c1ccc(C)o1` (stereo unspecified) belongs over 57 µM; to `COc1cccc(N(CC(=O)NC2CCCC2)C(=O)Cn2nnc(-c3ccc(C)cc3)n2)c1`, over 57 µM. As to `CCn1c(CSc2nncn2-c2ccc(OC)cc2)nc2cc(S(=O)(=O)N(C)C)ccc21`, the Potency was over 57 µM. To `CN(C(=O)CSc1nnnn1-c1ccccc1)C1CCCCC1` belongs over 57 µM; to `N#Cc1ccc(OCCN2C(=O)NC3(CCSC3)C2=O)cc1` (stereo unspecified), over 57 µM. Turning to `CCC(CC)C(=O)Nc1cc(C(=O)OC)cc(C(=O)OC)c1`, the Potency is over 57 µM. To `OCCCN1c2ccccc2Nc2nnc(-c3ccccc3)cc21` belongs 6.08 µM (active); to `CCOc1cc(-c2nc3cc(C)ccn3c2NCC2CCCO2)ccc1O` (stereo unspecified), over 57 µM; to `CC(C)C(=O)N1CCN(CCN=CC2=C(O)CC(c3ccco3)CC2=O)CC1` (stereo unspecified), over 57 µM. Turning to `N#Cc1c2c(c(-c3ccccc3)[nH]c1=O)CCCC2`, the Potency was over 25.6 µM. The value for `COC(=O)CNC(=O)c1ccc2c(c1)S(=O)(=O)c1ccccc1C2=O` was over 57 µM; that for `COC(=O)Cc1nc2ccccc2[nH]1` was over 57 µM. Regarding `COc1ccc(CCN2C(=O)c3[nH]nc(-c4ccccc4O)c3C2c2ccc(C)cc2)cc1OC` (stereo unspecified), the Potency was over 57 µM.

For `CCCCNc1nc2ccccc2nc1NS(=O)(=O)c1cccs1`, the Potency is over 57 µM. To `O=C(Nc1ccc(NC(=O)c2cccs2)cn1)c1ccco1` belongs 7.2 µM (active); to `COCCn1c(-c2ccc(OC)c(OC)c2)nc2ccccc21`, over 57 µM.

As to `N#CCCN(CCC#N)c1nnc(-c2ccccc2)s1`, the Potency is over 25.6 µM. For the compound `CCCCC(=O)N(c1ccc(OC)cc1)C1C=CS(=O)(=O)C1` (stereo unspecified), the Potency is over 57 µM. To `CCOC(=O)c1cc(-c2nnc(-c3cc(OC)c(OC)c(OC)c3)o2)c(C)nc1C` belongs over 57 µM; to `CCN1CCN(C(=O)c2ccccc2N(C)S(=O)(=O)c2ccc(C)cc2)CC1`, over 57 µM; to `Cc1ncc(CC(=O)n2cc(C(=O)c3cc(Cl)ccc3O)cn2)s1`, over 57 µM. For `COC(=O)c1ccccc1NC(=O)c1ccccc1NS(C)(=O)=O`, the Potency was over 57 µM. On to `Cc1cccc(NC(=O)c2ccccc2NC(=O)C(C)(C)C)n1`, for which the Potency is over 57 µM. In the case of `CCC12CN3CC(CC)(CN(C1)C31C(=O)N(C)c3ccc(C)cc31)C2=O` (stereo unspecified), the Potency was over 57 µM. The value for `Cc1cc(C)c2c(n1)nn1c(N3CCOCC3)cc(C)nc21` was over 57 µM; that for `CCCc1nnc(NC(=O)c2cc(OC)cc(OC)c2)s1` was over 57 µM.

Take `COc1ccc(S(=O)(=O)N(CCCN2CCCC2=O)Cc2cc3c(C)ccc(C)c3[nH]c2=O)cc1`: the Potency was over 57 µM. Consider `O=C(CC1Nc2ccccc2NC1=O)Nc1ccccc1` (stereo unspecified), for which the Potency was over 11.4 µM.

`CCCCOc1ccc(C(C)(O)CCN2CCOCC2)cc1` (stereo unspecified): the Potency was over 57 µM. On to `CCN(CC)S(=O)(=O)c1ccc2nc(CSc3nnnn3-c3ccc(O)cc3)[nH]c2c1`, for which the Potency was over 57 µM. To `Cc1noc(NS(=O)(=O)c2ccc(NC(=O)C34CCC(CC3)C4)cc2)c1C` belongs over 57 µM; to `Cc1ccc2cccc(S(=O)(=O)N3CCN(c4ccccc4F)CC3)c2n1`, 6.92 µM (active).

For the compound `Cc1nc(SCC(=O)Nc2cc(C)on2)c2c(C)c(C)sc2n1`, the Potency was over 57 µM. Turning to `COc1ccc2oc(C)c(NC(C)=O)c2c1`, the Potency was over 57 µM. Consider `O=C1CCC(C(=O)Nc2ccc(OC(F)F)cc2)N1` (stereo unspecified), for which the Potency is over 57 µM. To `Cn1c(/C(C#N)=C2/CCCCCN2)nc2ccccc21` belongs over 57 µM. With `CC(Oc1ccc(Cl)cc1)C(=O)Nc1ncccn1` (stereo unspecified), the Potency is over 57 µM. `O=C1Nc2c(Br)cc(Br)cc2C1(O)N1CCOCC1` (stereo unspecified): the Potency was 8.12 µM (active). `CCc1ccc2oc(-c3ccc(N)cc3)nc2c1`: the Potency was 2.06 µM (active). The value for `CC(C(=O)O)N1C(=O)c2cccc3cccc1c23` (stereo unspecified) was 36.6 µM. On to `CC1CCN(C(=O)Cn2cc(C(=O)c3ccco3)c3ccccc32)CC1`, for which the Potency is over 57 µM. As for `CC(C)n1c(SCC(=O)Nc2ccccc2N2CCCCC2)nc2c1c(=O)n(C)c(=O)n2C`, the Potency is over 57 µM. Turning to `Cn1c(-c2ccco2)nc2cc3ccccc3cc21`, the Potency is 0.493 µM (active). To `COc1ccc(CC(=O)n2nc(-c3cccnc3)nc2N)cc1` belongs over 57 µM; to `O=S(=O)(N1CCOCC1)N1CCN(c2ccccc2F)CC1`, over 57 µM. In the case of `COc1ccc(CNC(=O)c2cc3c(=O)n4ccccc4nc3n(CC3CCCO3)c2=N)cc1` (stereo unspecified), the Potency was over 57 µM. On to `O=C(c1cccc2ccccc12)N1CCN(c2ccccc2F)CC1`, for which the Potency was 26 µM.

In the case of `CC(=O)c1cc2c(cc1N)OCO2`, the Potency was over 57 µM.

As for `CCCc1cc(=O)oc2c(C)c(O)c(CN3CCCCC3)cc12`, the Potency is over 25.6 µM. Regarding `N#Cc1nc(Cc2ccccc2)oc1NCCc1ccccc1`, the Potency was over 57 µM.

For the compound `CCOC(=O)N1CCN(CC(=O)c2c(C)[nH]c3ccccc23)CC1`, the Potency is over 57 µM. The value for `COc1c(F)c(F)c(-c2csc(N)n2)c(F)c1F` was over 57 µM; that for `CC(C)OC(=O)c1cc(NC(=O)C2C3CCC(O3)C2C(=O)O)cc(C(=O)OC(C)C)c1` (stereo unspecified) was 6.13 µM (active). The value for `COC(=O)c1ccc(Oc2nc(NC(C)C)nc(SC)n2)cc1` was over 57 µM; that for `c1coc(-c2nc3nc4ccccc4n3nc2-c2ccco2)c1` was over 57 µM; that for `c1ccc(-n2ncc3c2ncn2c(C4CCCCC4)nnc32)cc1` was over 57 µM. The value for `COc1cc(OC)cc(C(=O)Nc2ncc3c(n2)CC(C)(C)CC3=O)c1` was over 57 µM; that for `O=C(CN1CCN(c2ccccn2)CC1)NCc1cccs1` was over 57 µM. `O=C(O)CCCC(=O)Nc1ccccc1-n1ccnc1`: the Potency is over 57 µM. The value for `CN1CCN(S(=O)(=O)c2ccc(NC(=O)c3ccco3)cc2)CC1` was over 57 µM; that for `COc1ccc2oc(=O)c(C(=O)O)cc2c1` was over 57 µM. Turning to `O=C(Oc1ccc(-c2nc(-c3ccccn3)no2)cc1)c1ccccc1`, the Potency is 6.85 µM (active). With `CCCn1c(C(O)c2cc(OC)ccc2OC)nc2ccccc21` (stereo unspecified), the Potency was over 57 µM. In the case of `O=S(=O)(/C=C/c1ccccc1)NCCc1ccccn1`, the Potency was over 57 µM.

In the case of `c1ccc(-c2oc3ncnc(N4CCOCC4)c3c2-c2ccccc2)cc1`, the Potency was over 57 µM. As for `Cc1nc(NCc2ccccc2)c(C(N)=O)c2c1COC(C)(C)C2`, the Potency was over 25.6 µM. The value for `COc1ccccc1N=C1SC(C)CN1C(=O)C1CCC1` (stereo unspecified) was over 57 µM; that for `COc1ccc(CNC(=O)c2c(C)cc(=O)oc2C)cc1OC` was over 25.6 µM.
